Compound activity (PubChem BioAssay)
Shown are actives, neighbours in structure and some others; about 27% of the full set was active somewhere.
CYP2C19 inhib = human CYP2C19 inhibition | 21% of 96,000 active | inhibition, % at 5 µM | P33261 | CYP2C19 Supersomes, luciferin-H EGE luminescence, 30 min | AID 778;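 active means CYP2C19 inhibition above a set limit at 5 µM in the primary screen, cut at about 50% in these data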;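 further: plate controls were negative control wells for no effect and 2.5 mM tranylcypromine positive control for full effect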
CYP2C9 inh = inhibitors of human CYP2C9; P11712; CYP2C9 Supersomes, luciferin-H conversion, luminescence; inhibition, % at 5 µM; 20% of 96,000 active;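 active means blocking of liver enzyme CYP2C9 beyond about 50% at 5 µM, limit read from the data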
CYP2C9 act = CYP2C9 (human) activation; AID 1024; activation factor at 5 µM; 1.4% of 96,000 active; recombinant CYP2C9, luciferin-H conversion, luminescence; hits give high values; factor 1 = untreated enzyme, 0 = blocked; P11712;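 active means activation factor of 2 or more for CYP2C9 at a 5 µM dose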;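 further: 0 = sulfaphenazole-blocked wells and 1 = vehicle-only wells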
sEH inh = soluble epoxide hydrolase (human) inhibition | recombinant human sEH enzymatic activity assay | 0.34% of 91,000 active | inhibition, % at 2 µM; in the data active means inhibition above about 80%
Target sequence (P34913 whole entry, looked up): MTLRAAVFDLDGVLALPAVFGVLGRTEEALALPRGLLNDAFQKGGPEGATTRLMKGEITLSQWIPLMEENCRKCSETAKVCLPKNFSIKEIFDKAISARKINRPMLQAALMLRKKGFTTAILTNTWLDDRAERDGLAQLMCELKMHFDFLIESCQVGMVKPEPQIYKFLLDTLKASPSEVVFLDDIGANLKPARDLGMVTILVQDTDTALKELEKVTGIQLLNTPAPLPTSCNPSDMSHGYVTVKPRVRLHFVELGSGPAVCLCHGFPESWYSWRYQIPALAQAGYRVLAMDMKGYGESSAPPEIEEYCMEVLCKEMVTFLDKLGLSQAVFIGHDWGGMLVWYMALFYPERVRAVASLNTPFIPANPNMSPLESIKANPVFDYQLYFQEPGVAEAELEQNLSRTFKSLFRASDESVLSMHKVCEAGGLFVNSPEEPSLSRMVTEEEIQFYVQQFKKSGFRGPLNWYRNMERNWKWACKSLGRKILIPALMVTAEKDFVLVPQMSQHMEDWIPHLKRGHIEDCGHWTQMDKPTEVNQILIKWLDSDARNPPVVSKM
sEH activator = increases human soluble epoxide hydrolase activity; P34913; purified human sEH enzymatic activity, activator screen; activation, % at 2 µM; 0.04% of 91,000 active; AID 717; in the data active means activation above about 37%
CYP2C19 activ = increases human CYP2C19 enzyme activity | AID 1025 | recombinant CYP2C19, luciferin-H EGE luminescence; hits give high values; 0 = fully inhibited enzyme, 1 = untreated enzyme | activation factor at 5 µM | 96,000 tested, under 10 active | P33261;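 active means activation factor of at least 2 at 5 µM in the primary screen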;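 further: 0 = wells with 2.5 mM tranylcypromine and 1 = vehicle-only wells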
Active calls of the source: *; nt = not tested or not shown.

SMILES	CYP2C19 inhib	CYP2C9 inh	CYP2C9 act	sEH inh	sEH activator	CYP2C19 activ
CCCOC(=O)CSC1=C(C#N)C(c2ccc3c(c2)OCO3)CC(=O)N1 (stereo unspecified)	92*	97*	0	nt	nt	0.1
Cc1cc(NC(=O)CSc2nnnn2C)n(-c2ccccc2)n1	-16	-10	1.1	6	-3	1.2
CN1CCC(=NNC(=O)C(=O)NC2CCCC2)CC1	-3	-8	1.1	5	-7	1
COc1ccc(NC(=O)C2CCC(C)(C(=O)O)C2(C)C)cc1 (stereo unspecified)	-9	2	1	14	-13	1.1
CCc1nnc(NC(=O)CSc2nnc(-c3cc4ccccc4cc3O)n2CCOC)s1	11	54*	0.5	0	0	0.9
COc1ccc(-c2nnc3n2-c2ccccc2SC3)cc1OC	12	6	0.9	nt	nt	0.9
CN(CC(=O)N1CCN(c2ccccc2)CC1)S(=O)(=O)c1cnc[nH]1	92*	100*	0	7	-7	0.1
CCC(C)NCc1ccc(C(=O)OC)o1 (stereo unspecified)	10	3	1	-10	10	0.9
COc1ccc(C(C)C)cc1S(=O)(=O)N1CCN(C)CC1	37	-16	1.2	-16	17	0.6
O=S(=O)(c1ccccc1S(=O)(=O)N1CCCCC1)N1CCCCC1	11	6	0.9	-3	4	0.9
O=S(=O)(C=C(c1ccccc1)c1ccccc1)c1ccccc1	66*	32	0.7	-3	5	0.3
CCOC(=O)c1sc(N(C)C)nc1-c1ccccc1	nt	nt	nt	0	3	nt
CCCNC(=O)N1CCN(c2nc(C(C)C)c3c(c2C#N)CC(C)(C)OC3)CC1	87*	80*	0.2	-12	9	0.1
COc1ccc(-c2nnc3c4ccccc4c(C)nn23)cc1	23	-1	1	6	-6	0.8
c1coc(CN2CCN(C(c3cccs3)c3nnnn3C3CCCC3)CC2)c1 (stereo unspecified)	28	21	0.8	-3	7	0.7
CCc1nc(C)cn1S(=O)(=O)c1ccc(Cl)c(Cl)c1Cl	95*	60*	0.4	-4	2	0.1
COC(=O)c1c(C)nc2ccccc2c1-c1ccccc1	25	34	0.7	0	-1	0.7
Cc1nnc2ccc(N3CCOCC3)nn12	-19	10	0.9	-8	4	1.2
COc1ccc(C)cc1-n1c(N)c(C#N)c(C#N)c1-c1ccc(OC)c(OC)c1OC	26	50*	0.5	nt	nt	0.7
CCOc1ccc(NC(=O)N(CCN(C)C)C(C)c2ccncc2)cc1 (stereo unspecified)	19	14	0.9	16	-17	0.8
CCOC(=O)c1ccc(NC(=O)CSc2n[nH]c(-c3ccncc3)n2)cc1	48	96*	0	7	-12	0.5
CCCCNC(=O)CSc1nc2ccccc2c(=O)n1Cc1ccc2c(c1)OCO2	84*	44	0.6	4	-1	0.2
Cc1nc(OCc2ccccc2)c2ccccc2n1	17	10	0.9	11	-6	0.8
CCOC(=O)N1CCN(S(=O)(=O)c2cccc3nonc23)CC1	82*	71*	0.3	nt	nt	0.2
CC1CC(C)CN(CCC(=O)Nc2cccc(Cl)c2)C1 (stereo unspecified)	69*	18	0.8	-1	3	0.3
SMILES	CYP2C19 inhib	CYP2C9 inh	CYP2C9 act	sEH inh	sEH activator	CYP2C19 activ
COC(=O)c1c(NC(=O)Cc2cccs2)sc(C)c1C	62*	36	0.6	nt	nt	0.4
CC(C)NC(=O)CCCc1ccccc1	21	-4	1	nt	nt	0.8
Clc1ccc(-c2cc(COc3ccc4ccccc4c3)no2)cc1	22	12	0.9	5	-5	0.8
COc1cc(C2N=C(c3ccccc3)NO2)cc(Br)c1O (stereo unspecified)	87*	-7	1.1	5	-4	0.1
COc1ccccc1-n1nnnc1SCc1ccccc1	75*	27	0.7	3	0	0.2
Cc1cc(NC(=O)CSc2nnc(-c3cccnc3)n2N)no1	-42	-22	1.2	-7	5	1.4
CCc1ccc(NS(=O)(=O)c2cc(OC)ccc2OC)cc1	54*	68*	0.3	-12	13	0.5
Cc1sc2ncnc(SCC(=O)NC(=O)NCc3ccco3)c2c1C	-10	-2	1	11	-9	1.1
C[N+](C)(C)C/C=C1/COCO1	2	3	1	13	-12	1
COCc1cc(C)nc2sc(C(=O)N3CCCCC3)c(N)c12	12	20	0.8	-5	4	0.9
CCOC(=O)c1cnc(SCCc2ccccc2)nc1N	38	4	1	8	-4	0.6
COc1ccc2nc(SCC(=O)Nc3ccc4c(c3)OCCO4)[nH]c2c1	36	81*	0.2	-11	11	0.6
CCCN(CCC)c1nc(NC2CCN(C(=O)OCC)CC2)nc(OC)n1	31	49	0.5	-11	11	0.7
O=C(Nn1cnnc1)c1cc2cc(Br)ccc2oc1=O	54*	38	0.6	3	-2	0.5
O=c1cc(N2CCCCC2)c(-c2ccccc2)nn1Cc1c(Cl)cccc1Cl	27	45	0.6	11	-6	0.7
Cc1nc(-c2cccc(NS(=O)(=O)c3ccc4ccccc4c3)c2)cs1	32	-59	1.6	5	-5	0.7
O=C1c2ccccc2C(=O)N1Cc1ccc2c(c1)OCO2	54*	-39	1.4	5	-4	0.5
Cc1ccc(C(=O)NC(=S)NCC2CCCO2)cc1 (stereo unspecified)	68*	37	0.6	6	-4	0.3
O=C1/C(=C/c2cccnc2)Oc2cc(OS(=O)(=O)c3ccc(Cl)cc3)ccc21	26	50*	0.5	-6	5	0.7
CC(Cc1ccccc1)NC(=O)CSc1nc2nc3c(cc2c(=O)n1-c1ccccc1)COC(C)(C)C3 (stereo unspecified)	0	8	0.9	20	-19	1
Cc1nc(-c2ccccn2)sc1C(=O)Nc1ccc(Cl)c(Cl)c1	10	41	0.6	8	-6	0.9
COc1ccc(C2N=C(c3ccccc3)NC(c3ccccc3)=N2)cc1	nt	nt	nt	-10	16	nt
N#CCCN1CCn2c1nc1ccccc12	12	-22	1.2	8	-8	0.9
